Laboratory results: PubChem BioAssay AID624491 (Broad Institute, 2012)
Screen size: about 1,800 compounds; about 1,400 (78%) were called active. About 2% were inconclusive and are not listed.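 Rule for the calls: active = fitted curve crossing a set activation limit at or below the highest valid dose tested; inconclusive = flat fit at 30 to 70% activation, or poor fit; inactive = the rest, including signal decreases.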 The set was probably picked from earlier hits. The list is a sample of the results. Entries with a potency or affinity are not part of this list.

Assay: blockers of NLG process in reporter cells – D54 ERlucT cells, luminescence, cherry-picks, dose response (AID 624491);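 note: signal gain reflects blocked N-linked glycosylation of a luciferase reporter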
Settings: D54 ERlucT glycosylation luciferase reporter, 24 h, 100% = twice neutral-control luminescence; series mostly up to 19.5 µM

Activation (NLG inhibition), inactive:
CC1(C(=O)NCc2ccccc2)Cc2c(-c3ccc4c(c3)OCO4)ccnc2O1 (stereo not drawn)
CC(=O)Nc1cccc(-c2ccnc3c2CC(C)(C(=O)NCc2ccc(N(C)C)cc2)O3)c1 (stereo not drawn)
O=C(CCl)Nc1cc(-c2ccccc2)nn1-c1ccccc1
CCOC(=O)c1c(C)oc2c(F)c(F)c(F)c(F)c2c1=O
COc1ccc(S(=O)(=O)Nc2ccc3c(c2)n(C)c(=O)n3C)cc1OC
CC(=O)Nc1sc(C)c(C)c1C(=O)OCC(=O)Nc1cccc(C)c1
CCOC(=O)c1c(NC(C)=O)sc2c1CCC(C=O)=C2Sc1ccccc1
COC(=O)c1cc(=O)n(Cc2ccco2)c(=Nc2ccc(F)cc2)s1
Cc1cnc(NC(=O)C2CC(=O)N(c3cccc(Cl)c3)C2)s1 (stereo not drawn)
COc1ccc(-c2nc(NC(=O)C3CC(=O)N(c4ccc5c(c4)OCCO5)C3)sc2C)cc1 (stereo not drawn)
CCOC(=O)C1CCN(Cc2cc(Cl)c3ccccc3c2O)CC1
CCOC(=O)C1CCN(S(=O)(=O)Cc2ccccc2)CC1
CCOC(=O)/C=C(\C)Sc1cc(=O)oc2ccccc12
Cc1ccc(OCC(=O)Nc2ccc(NC(=O)c3cccs3)cc2)c(C)c1
Cc1ccc(C(=O)Nc2ccc(C(=O)/C=C/c3cccs3)cc2)cc1
COc1ccc(Nc2nc(N)c(C(=O)c3ccc(F)cc3)s2)cc1
Cc1nn(CC(C)C)c(Cl)c1C(=O)N(c1ccc(Cl)cc1F)S(C)(=O)=O
C[C@]1(O)CC(=O)C=C[C@H]1Nc1ccccc1
COc1cccc(-c2cc(C(=O)Nc3cc(OC)c(OC)c(OC)c3)no2)c1
COc1cc(NC(=O)N2CCc3nc(NCc4cccc(Oc5ccccc5)c4)ncc3C2)cc(OC)c1OC
COc1cc2cc(-c3ccc(O)cc3O)nc(C)c2cc1OC
COc1ccc(C(=O)n2c(-c3ccco3)nc3ccccc32)cc1
CCOC(=O)C(=Cc1ccc(-c2ccsc2C(=O)OC)o1)C(=O)OCC
CCCN(CCC)S(=O)(=O)c1ccc(C(=O)Nc2nc3c(s2)CCc2ccccc2-3)cc1
O=C(NC1CCCCC1)c1cccc2c1C(=O)c1ccc(-c3ccc(OC(F)(F)F)cc3)cc1S2(=O)=O
CCN(CC)c1cc(C)c2cc(NC(=O)c3ccccc3OC)ccc2n1
CCOC(=O)c1cc2c(ccn2C)n1CC(=O)N1CCN(c2ccccc2)CC1
CCOC(=O)c1cc2sccc2n1CC(=O)N1c2ccccc2CC1C (stereo not drawn)
COc1ccc(-n2c(=S)[nH]c3cc(C(=O)NC4CCCCC4)ccc3c2=O)c(OC)c1
COC(=O)c1ccc2c(=O)n(Cc3ccc(C(=O)NC(C)C)cc3)c(=S)[nH]c2c1
CCN1/C(=C/c2ccc3ccccc3[n+]2CC)C=Cc2ccccc21
COc1cc(CCC(=O)Nc2nnc(C)s2)cc(OC)c1OC
Cc1noc2ncnc(Sc3ccc(Cl)cc3)c12
Cc1ccc(C)c(N2CCN(c3cnn(-c4nc5ccccc5s4)c(=O)c3Cl)CC2)c1
COc1ccc(C2NC(=S)NC3=C2CCCC3=C2SCCS2)cc1 (stereo not drawn)
O=C(Cc1csc(Nc2nc(=S)[nH]c3ccccc23)n1)NCc1cccc(Cl)c1
CNC(=O)c1cccc2nc3ccccc3nc12
CC(C)Oc1ccccc1C1CC(=O)Nc2cc3c(cc21)OCO3 (stereo not drawn)
CCOc1ccccc1C1CC(=O)Nc2cc3c(cc21)OCCO3 (stereo not drawn)
COc1cc(C2CC(=O)N(c3ccc(C)cc3)C(=O)C2)cc(OC)c1OC
COc1cc(/C=C(/C(=O)c2cccs2)c2nc3ccccc3[nH]2)cc(OC)c1O
O=C(N/N=C/c1ccc2c(c1)OCO2)C1COc2ccccc2O1 (stereo not drawn)
N#Cc1c(NC(=O)/C=C/c2ccco2)sc2c1CCCC2
COC(=O)C1=C(C(=O)OC)[C@@H]2N(Cc3ccccc3)c3ccccc3[C@@]23C[C@@H](C(=O)OC)N(C(=O)c2cc(C)oc2C)C3=N1
CC(C)C1N=C(c2ccc3c(c2)OCO3)CC(c2ccccc2O)N1 (stereo not drawn)
CC(=O)c1ccc(OCC(O)CN2CCN(CCN3C(=O)c4cccc5cccc(c45)C3=O)CC2)cc1 (stereo not drawn)
COc1ccc(-c2cc(C(F)F)n3ncc(C(=O)n4ccnc4C)c3n2)cc1
Cc1ccc(-c2cc(C(F)F)n3ncc(C(=O)N4CCc5ccccc54)c3n2)cc1
CC(=O)N(C(C)=O)n1c(C)nc2sc3c(c2c1=O)CCCC3
O=C1/C(=C/c2ccccc2)CCc2ccc(Cl)nc21
COc1cccc(-n2c(SCC(=O)NC3CCCCC3)nc3n[nH]c(C)c3c2=N)c1
NC(=O)c1ccc2c(=O)n3c(-c4cc(Cl)c(N)c(Cl)c4)csc3nc2c1
Cc1ccnc(NC(=O)Nc2ccc3c(c2)N(C)C(=O)CS3)c1
COC(=O)c1ccc(Oc2cc(C)nc(-n3nc(C)cc3C)n2)cc1
Cc1ccc2cc3c(N)c4c(C)ccc(C)c4nc3nc2c1
Cc1ccc(N2C(=O)c3cccc4c([N+](=O)[O-])ccc(c34)C2=O)c2cccnc12
Cc1cc(N2CCN(c3ccc([N+](=O)[O-])c4cccnc34)CC2)c2ccccc2n1
Cc1ccc2c(c1)NC(=O)[C@@]1(C)[C@@H](c3ccccc3)[C@H]3COc4ccccc4[C@@H]3N1C2=O
CCN(CC)c1ccc(/C=C/c2cccc[n+]2C)c(OC)c1
COc1ccc(C=C(c2nc3ccccc3s2)c2nc3ccccc3s2)cc1O
O=C(N/N=C/c1ccccn1)c1sc2ccccc2c1Cl
CC(=O)Nc1cccc(-c2ccnc3c2CC(C(=O)NCc2ccco2)O3)c1 (stereo not drawn)
Nc1nc(-c2ccccn2)nc(N)c1Cc1ccc(Cl)cc1Cl
CC(=O)Nc1cccc(-c2ccnc3c2CC(C(=O)NCc2ccc(F)c(F)c2)O3)c1 (stereo not drawn)
COc1ccc(CNC(=O)C2Cc3c(-c4ccc5c(c4)OCO5)ccnc3O2)cc1OC (stereo not drawn)
CN(C)Cc1c(O)ccc2c1O/C(=C\C=C\c1ccccc1)C2=O
COc1ccc(OC)c(NS(=O)(=O)c2ccc(N3CCCC3=O)cc2)c1
COc1ccc(Cl)cc1/C=C/c1ccc2cccc(O)c2n1
O=C(CC(O)c1ccncc1)c1ccccc1O (stereo not drawn)
CCOC(=O)c1[nH]c2ccc(F)cc2c1NC(=O)C(C)N1CCc2cc(OC)c(OC)cc2C1 (stereo not drawn)
C#CC(=O)CC1(CN(Cc2ccccc2)C(=O)OC(C)(C)C)CCCCC1
CCN(CC(=O)Nc1ccccc1OC)CC(=O)Nc1ccccc1-c1ccccc1
COC(=O)c1cc(=O)n(Cc2ccc3c(c2)OCO3)c(=Nc2ccc(F)c(Cl)c2)s1
CC1=C([N+](=O)[O-])C(c2ccccc2)C2=C(N1)c1ccccc1C2=O (stereo not drawn)
COc1cc2cc(/C=C/C(=O)c3ccco3)c(Cl)nc2cc1OC
COc1ccc([N+](=O)[O-])cc1NC(=O)CCN1CCN(CCO)CC1
NC(=O)CC(NC(=O)c1ccc(Br)cc1)c1ccc(N2CCCCCCC2)c([N+](=O)[O-])c1 (stereo not drawn)
NC(=O)CC(NC(=O)Cc1ccc(Cl)cc1)c1ccc(NC2CC3CCC2C3)c([N+](=O)[O-])c1 (stereo not drawn)
CC(C)Nc1ccc(C(CC(N)=O)NC(=O)Cc2ccc(Br)cc2)cc1[N+](=O)[O-] (stereo not drawn)
NC(=O)CC(NC(=O)Cc1ccc(Br)cc1)c1ccc(NCc2cc(F)ccc2F)c([N+](=O)[O-])c1 (stereo not drawn)
NC(=O)CC(NC(=O)Cc1ccc(Br)cc1)c1ccc(NC2CCCC2)c([N+](=O)[O-])c1 (stereo not drawn)
CCCOc1ccc(F)cc1-c1cc(C(=O)Nc2ccc(C(C)C)cc2)[nH]n1
Oc1c(Br)cc(Br)cc1CNc1cccc2cccnc12
Nc1c(C(=O)Nc2ccc(S(=O)(=O)N3CCCC3)cc2)sc2nc3cc4c(cc3cc12)CCC4
c1ccc2c(-c3nc4ccccc4[nH]3)cccc2c1
CCc1nn(C(C)C(=O)N2CCN(c3ccc(OC)cc3)CC2)c(=O)c2cc3occc3n12 (stereo not drawn)
COc1cccc(C(=O)Nc2ccc3c(c2)C(=O)c2ccccc2C3=O)c1
O=C(Nc1ccccc1-c1ccccc1)C1CCCC1
CC#CC#Cc1cccc(=O)o1
O=C(/C=C/c1ccccc1)c1ccc2c3c(cccc13)CC2
Cc1cc(NC(=O)CSc2nc3ccccc3c(=O)n2C2CCCC2)no1
Cc1cc(NC(=O)/C=C/C(=O)N(CC(=O)NC2CCCC2)c2ccc(F)cc2)no1
Nc1nc(Nc2ccccc2)sc1C(=O)c1ccccc1
COc1cc2ccccc2cc1C(=O)N1CCc2ccccc21
COc1ccccc1N1CCN(C(=O)c2ccc(Cl)c(S(=O)(=O)NCc3ccco3)c2)CC1
CCOc1ccc(S(=O)(=O)Nc2cc(OC)ccc2OC)cc1
COc1cc(-c2nc3cnccn3c2Nc2ccc(C)cc2)ccc1O
COCCCNC(=O)c1cccc2c(-c3ccc(O)c(OC)c3)coc12
COc1cc(OC)cc(C(=O)NNC(=O)c2ccc3ccccc3n2)c1
CC(C)[n+]1ccn(C2=C([O-])c3ccccc3C(=O)/C2=N\S(=O)(=O)c2ccccc2)c1
CC(C)c1ccc(NC(=O)[C@@H](NC(=O)N2CC(=O)Nc3ccccc32)C(C)C)cc1
O=C(CNC(=O)N1CC(=O)Nc2ccccc21)NCCCc1ccccc1
CCC(C)[C@H](NC(=O)N1CC(=O)Nc2ccccc21)C(=O)Nc1ccccc1C (stereo partly drawn)
